High-throughput results (PubChem)
This is a sample that favours compounds with a hit; in the whole collection about 1.7% have one here.
VHR inh abs – DUSP3 (human) phosphatase inhibition. recombinant VHR phosphatase, pNPP absorbance. inhibition, % at 13.3 µM. 0.52% of 290,000 active. AID 1654; in the data active = inhibition above about 50%
SSB-PriA inh – inhibitors of Klebsiella pneumoniae PriA binding to SSB C-terminal tail; AlphaScreen SSBct-PriA binding, biotinylated peptide; inhibition, % at 33 µM; 0.6% of 430,000 active; AID 1272365; in the data active = inhibition mostly above about 37%, no sharp cut-off; inactive = mostly below about 20%;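 also: plate controls were negative control peptide for no effect and reference peptide for full effect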
3CLpro inhibitor – SARS-CoV 3CLpro protease inhibition. recombinant SARS-CoV 3CLpro, quenched FRET peptide cleavage. 0.14% of 290,000 active. AID 1706. inhibition, % at 6 µM. P0C6X7; in the data active = inhibition above about 12%
RecA splice inh – blocks M. tuberculosis RecA intein splicing; inhibition, % (concentration not given with the values); 0.75% of 290,000 active; P9WHJ3; cell-free RecA intein splicing, fluorescence; in the data active = inhibition above about 30%;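 also: 0% = vehicle wells and 100% = reference inhibitor control wells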
Target sequence (P9WHJ3 whole entry, looked up, canonical isoform): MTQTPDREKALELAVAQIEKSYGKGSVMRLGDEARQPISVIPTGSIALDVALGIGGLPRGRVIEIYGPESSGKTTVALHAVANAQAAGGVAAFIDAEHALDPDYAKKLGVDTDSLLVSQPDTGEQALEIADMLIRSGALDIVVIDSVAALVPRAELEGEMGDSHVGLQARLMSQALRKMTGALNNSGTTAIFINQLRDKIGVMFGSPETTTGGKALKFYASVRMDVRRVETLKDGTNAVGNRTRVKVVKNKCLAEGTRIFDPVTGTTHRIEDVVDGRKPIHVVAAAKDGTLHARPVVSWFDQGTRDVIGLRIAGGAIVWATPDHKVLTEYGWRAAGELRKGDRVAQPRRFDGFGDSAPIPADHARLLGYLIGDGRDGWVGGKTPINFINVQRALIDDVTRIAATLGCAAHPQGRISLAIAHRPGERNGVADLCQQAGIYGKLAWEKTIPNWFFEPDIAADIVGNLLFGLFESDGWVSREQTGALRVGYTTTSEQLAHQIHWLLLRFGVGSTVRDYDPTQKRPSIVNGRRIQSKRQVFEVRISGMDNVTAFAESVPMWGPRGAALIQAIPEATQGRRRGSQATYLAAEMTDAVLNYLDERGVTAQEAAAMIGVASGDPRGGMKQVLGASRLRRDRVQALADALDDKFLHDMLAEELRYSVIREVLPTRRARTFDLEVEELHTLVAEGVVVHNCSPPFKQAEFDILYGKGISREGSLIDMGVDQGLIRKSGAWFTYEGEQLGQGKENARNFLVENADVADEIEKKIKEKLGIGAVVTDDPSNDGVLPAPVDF
CCHF vOTU inh – blocks the CCHF virus ovarian tumor domain protease; CCHFV vOTU protease, Pep-AMC fluorescence; inhibition, % at 11.5 µM; 0.55% of 370,000 active; in the data active = inhibition above about 30%; also: 0% = vehicle wells with enzyme and 100% = no enzyme wells
GFP chromo cs – counter-screen: blocks GFP chromophore formation. shares compounds with RecA splice inh. cell-free GFP chromophore formation, fluorescence. EC50, µM. 83% of 2,100 active. AID 434968; call rule not given here
Starred values were filed as active, the others as inactive; x = no result shown.

SMILES | VHR inh abs | SSB-PriA inh | 3CLpro inhibitor | RecA splice inh | CCHF vOTU inh | GFP chromo cs
N#Cc1c(Cl)c(Cl)c2nnc(-c3ccc(Br)cc3)n2c1Cl | 20 | x | -2 | 49* | 3 | 5.1*
COc1ccc(Br)cc1[C@H]1[C@H]2C=CC[C@@H](C)[C@@H]2C(=O)N1Cc1ccccc1 | -1 | 0 | x | 34* | 2 | >38
COc1ccc(S(=O)(=O)C2CN(C(=O)CN3C(=O)CCC3=O)C2)cc1 | x | 2 | x | x | x | x
CC1Oc2ccccc2OC1C(=O)Nc1ccccc1 (stereo not drawn) | x | -12 | x | x | x | x
CC(NC(=O)COC(=O)c1cc(NS(=O)(=O)c2ccc(Cl)c([N+](=O)[O-])c2)ccc1O)C1CC2CCC1C2 (stereo not drawn) | 5 | 16 | 0 | 48* | 25 | >38
CSC1=NSC2=NC(=O)/C(=C\c3ccc(OC(=O)c4ccco4)cc3)C(=N)N12 | 2 | -7 | -5 | 0 | 9 | x
CSc1nnc(NC(=O)c2nc(S(=O)(=O)Cc3cccc(C)c3)ncc2Cl)s1 | -28 | -4 | 0 | 81* | 15 | 18*
Cc1ccc(C(=O)c2coc3cc([N+](=O)[O-])c(O)c([N+](=O)[O-])c23)cc1 | 30 | 8 | -1 | 34* | 3 | 37*
CC(Cn1cnc([N+](=O)[O-])n1)=NNC(=O)c1ccccc1F | x | -8 | x | x | x | x
Cc1ccc(-n2ncc3c(C)n[nH]c(=O)c32)c(C)c1 | x | 2 | x | x | x | x
COc1ccc(SCC2CCN(C(=O)c3cc(C)oc3C)CC2)cc1 | x | 5 | x | x | x | x
CN(C)C(=O)Oc1cccc(OCc2n(C)c3ccccc3[n+]2C)c1 | 7 | 0 | 4 | -1 | 1 | x
Nc1ccc(O)cc1 | x | x | x | 81* | x | 31*
N=c1c2c(-c3ccccc3)c(-c3ccccc3)n(Cc3ccco3)c2ncn1Cc1ccco1 | 4 | 26 | 7 | 47* | -2 | 14*
O=C(CCl)c1ccc(Cc2ncc(C(F)(F)F)cc2Cl)s1 | 6 | -9 | -1 | 79* | 23 | 3.4*
Cc1nc2ccccn2c1C(=O)N1CCCC(Oc2nccnc2C#N)C1 (stereo not drawn) | x | 2 | x | x | x | x
CCOC(=O)CN1C(=O)N[C@@H](c2cccc(C(F)(F)F)c2)C(C(C)=O)=C1C | x | 0 | x | 35* | x | >38
O=C1CCSCC(C(=O)NCc2ccccn2)N1 (stereo not drawn) | x | -9 | x | x | x | x
CC1=NN(CCC#N)C(=O)/C1=C/c1ccc(N(C)C)cc1 | 60* | 2 | -4 | 48* | 4 | 11*
CC(=O)N(CCC(Cc1ccccc1)c1ccc2c(c1)OCO2)Cc1ccccc1F (stereo not drawn) | 19 | 10 | 0 | 36* | -1 | >38
CCOC(=O)c1c(NC(=O)c2ccco2)n(C2CCCCC2)c2nc3ccccc3nc12 | 21 | 17 | 3 | 55* | 12 | 21*
O=C(CSCc1ccc([N+](=O)[O-])cc1)N/N=C/c1cccnc1 | 30 | x | 1 | 38* | -1 | >38
Cc1cc(N2CCC(NC(=O)C3(c4ccccc4)CC3)CC2)n[nH]1 | x | -14 | x | x | x | x
COC(=O)c1ccccc1S(=O)(=O)N1CCC(NC(=O)c2ccccc2)CC1 | 23 | -14 | 2 | 45* | -4 | >38
CCSc1nnc(NC(=O)c2nc(S(=O)(=O)Cc3ccc(F)cc3)ncc2Cl)s1 | -7 | -2 | 0 | 85* | 7 | 21*
SMILES | VHR inh abs | SSB-PriA inh | 3CLpro inhibitor | RecA splice inh | CCHF vOTU inh | GFP chromo cs
O=C(Cc1ccccc1)c1c[nH]c(C(=O)C(Cl)(Cl)Cl)c1 | 10 | 1 | -7 | 69* | 3 | 37*
COc1ccc(/C=C2/C(=O)N(c3ccccc3)N=C2C)cc1 | x | 4 | x | 69* | x | 3.2*
O=C(CSc1nnc(Cc2ccccc2)o1)Nc1cccc(F)c1 | 6 | -27 | 4 | 43* | 14 | >38
Cn1cnnc1S(=O)(=O)C1CCN(C(=O)c2cc(-c3ccco3)[nH]n2)CC1 | x | -17 | x | x | x | x
O=C(CSc1ccc(-c2ccccn2)nn1)NCc1ccc(F)cc1 | 29 | 3 | -2 | -1 | -8 | x
c1ccc(Nc2ccccn2)cc1 | 13 | -7 | -1 | -1 | -9 | x
Cn1nnnc1SCc1ccc(CSc2nnnn2C)cc1 | 31 | -10 | 1 | 0 | -1 | x
C=CCn1c(=O)c2c(nc3n(CCc4ccc(OC)c(OC)c4)c(C)c(C)n23)n(C)c1=O | x | -3 | x | x | x | x
O=C(c1c[nH]c(C(=O)C(Cl)(Cl)Cl)c1)c1ccc(F)cc1Cl | 5 | -19 | 8 | 54* | 19 | 23*
CN1CCN(C(=O)c2cccc(-c3cc(O)c4ncccc4c3)c2)CC1 | x | 37 | x | x | 2 | x
CN1CCN(c2ccccc2NC(=O)c2cccc([N+](=O)[O-])c2)CC1 | 35 | -15 | -1 | 1 | -1 | x
CCCc1[nH]nc2c1C(CCC)C(C#N)=C(N)O2 (stereo not drawn) | 6 | 2 | 2 | 64* | 8 | 35*
CCOC(=O)C1(C)C=C(Nc2ccc(OC)cc2)C(=O)N1c1ccc(OC)cc1 (stereo not drawn) | 15 | -2 | 4 | -2 | 0 | x
CCOC(=O)N1CCN(C(=O)c2ccc3c(c2)N(Cc2ccccc2)CCS3)CC1 | 17 | -5 | 3 | 6 | -12 | x
C[C@@H]1CC=C[C@H]2[C@H]1C(=O)N(Cc1ccccc1)[C@H]2c1ccc(C(F)(F)F)cc1 | 15 | 1 | x | 37* | 11 | >38
Cc1ccc(-c2[nH]nc3c2C(c2ccsc2)C(C#N)=C(N)O3)cc1 (stereo not drawn) | 19 | -2 | 0 | 65* | 6 | 1.8*
Cc1ccccc1OCC(=O)OCC(=O)c1ccc(OCc2ccccc2)cc1 | -5 | -58 | 2 | x | 2 | x
Cc1[nH]c2ccccc2c1C(C#N)(C#N)C1C(=O)c2ccccc2C1=O | 5 | 24 | 4 | 42* | -13 | 34*
CCOC(=O)c1ccccc1NC(=O)Cn1c(C)cc(C)c(C#N)c1=O | x | -2 | x | x | x | x
O=[N+]([O-])c1cccc2cccnc12 | x | 37 | x | x | x | x
CCC(=O)OCCNc1cc(Sc2nccn2C)c2nonc2c1[N+](=O)[O-] | 17 | -19 | 4 | 87* | 11 | 4.8*
Cc1ccc(C2C(C#N)=C(N)Oc3n[nH]c(-c4cccs4)c32)cc1 (stereo not drawn) | 13 | 2 | -1 | 66* | 12 | 7.6*
COc1cccc(-c2[nH]nc3c2C(c2ccsc2)C(C#N)=C(N)O3)c1 (stereo not drawn) | 37 | -8 | 2 | 76* | -1 | 7.7*
CN(C)S(=O)(=O)c1cccc(NC(=O)COC(=O)c2cc3ccccc3oc2=O)c1 | 8 | -8 | -5 | x | -8 | x
O=C1C(=O)c2ccccc2C([O-])=C1[n+]1ccccc1 | 17 | -4 | 0 | 84* | 4 | 6.9*
CCC(O)(CC)C(=O)NN(C(=O)CCl)c1ccccc1 | -7 | -10 | -2 | 13 | -8 | x
Oc1[nH]c2ccccc2c1N=NC(=S)N1CCOCC1 | 5 | 59* | 1 | 67* | x | >38
Cc1ccc(C(=O)C2C(c3ccc(-c4ccccc4[N+](=O)[O-])o3)NC(=O)NC2(O)C(F)(F)F)cc1 (stereo not drawn) | x | -16 | 3 | 83* | 21 | 22*
